Results filed as inconclusive are left out. Calls of active or inactive are those of the source. The call rests on the fitted dose curve; in most records, active means well fitted curve in the direction sought with a large enough effect; inconclusive means small, poorly fitted or top-dose-only effect, or another doubt; inactive means no such curve, though single readings can be large; an effect the other way counts as inactive or inconclusive.
How the values were obtained:
[1] = tested on: HACAT; assay: qHTS assay to identify novel small-molecules to repurpose for Merkel cell carcinoma treatment (AID 1296009); settings: MCC and control cell lines, CellTiter-Glo viability, 72 h; at 44.8 µM (top of the series) unless noted; further: nearly all actives have a fitted effect of over 60% in size
Method in brief: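 72 hr, 37 degree celsius; NPC 8-pt / MIPE 11-pt dose response; compound pinned in DMSO; CellTiter-Glo, 10 min RT, luminescence; normalized to no-cell and DMSO controls.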

[2] = tested on: C33A; assay: Primary qHTS to identify gynecologic anti-cancer compounds using libraries of approved drugs and bioactive compounds (AID 1345084); settings: Gynecologic cancer cell panel viability, ATPlite luminescence, 48 h; series mostly up to 57.5 µM; further: on the % scale 0 is the no-effect control and ±100 the full control effect; nearly all actives have a fitted effect of over 55% in size
Method in brief: (§1)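 Luminescence from the ATPlite ATP-monitoring reagent indicates viable cell number; lower signal means cytotoxicity. Cells received compound 16 h after seeding and were exposed for 48 h across five concentrations.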

[3] = tested on: CAOV3; assay: as above; settings: Gynecologic cancer cell panel viability, ATPlite luminescence, 48 h; series mostly up to 57.5 µM
Method in brief: as §1

[4] = tested on: CASKI; assay: as above; settings: Gynecologic cancer cell panel viability, ATPlite luminescence, 48 h; series mostly up to 57.5 µM
Method in brief: as §1

[5] = tested on: Es-2; assay: as above; settings: Gynecologic cancer cell panel viability, ATPlite luminescence, 48 h; series mostly up to 57.5 µM
Method in brief: as §1

[6] = tested on: HeLa; assay: as above; settings: Gynecologic cancer cell panel viability, ATPlite luminescence, 48 h; series mostly up to 57.5 µM
Method in brief: as §1

[7] = tested on: Hek293T; assay: as above; settings: Gynecologic cancer cell panel viability, ATPlite luminescence, 48 h, control line for the selectivity index; series mostly up to 57.5 µM
Method in brief: as §1

[8] = tested on: JEG-3; assay: as above; settings: Gynecologic cancer cell panel viability, ATPlite luminescence, 48 h; series mostly up to 57.5 µM
Method in brief: as §1

[9] = tested on: OV90; assay: as above; settings: Gynecologic cancer cell panel viability, ATPlite luminescence, 48 h; series mostly up to 57.5 µM
Method in brief: as §1

[10] = tested on: PA-1; assay: as above; settings: Gynecologic cancer cell panel viability, ATPlite luminescence, 48 h; series mostly up to 57.5 µM
Method in brief: as §1

[11] = tested on: SKOV3; assay: as above; settings: Gynecologic cancer cell panel viability, ATPlite luminescence, 48 h; series mostly up to 57.5 µM
Method in brief: as §1

[12] = tested on: Tov-21-G; assay: as above; settings: Gynecologic cancer cell panel viability, ATPlite luminescence, 48 h; series mostly up to 57.5 µM
Method in brief: as §1

[13] = tested on: Tov112D; assay: as above; settings: Gynecologic cancer cell panel viability, ATPlite luminescence, 48 h; series mostly up to 57.5 µM
Method in brief: as §1

OC[C@H]1O[C@@H](O[C@H]2[C@H](O)[C@@H](CO)O[C@@H](OCc3ccccc3)[C@@H]2O[C@@H]2OC[C@](O)(CO)[C@H]2O)[C@H](O)[C@@H](O)[C@@H]1O
inactive: outcome [1] inactive [at 17.4 µM] | Potency [2] | Potency [3] | outcome [4] | Potency [5] | Potency [6] | Potency [7] | Potency [8] | Potency [9] | Potency [10] | Potency [11] | Potency [12] | Potency [13]

Cc1cc(C)c2nc(-c3ccccn3)cc(C(=O)Nc3ccc(S(=O)(=O)Nc4onc(C)c4C)cc3)c2c1
inactive: outcome [1] | Potency [2] | Potency [3] | outcome [4] | Potency [5] | Potency [6] | Potency [7] | Potency [8] | Potency [9] | Potency [10] | Potency [11] | Potency [12] | Potency [13]

COc1c2ccoc2nc2c(OC)c(O[C@@H]3O[C@@H](C)[C@H](O)[C@@H](O[C@@H]4O[C@H](CO)[C@@H](O)[C@H](O)[C@H]4O)[C@H]3OC(C)=O)ccc12
inactive: outcome [1] inactive [at 17.4 µM] | Potency [2] | Potency [3] | outcome [4] | Potency [5] | Potency [6] | Potency [7] | Potency [8] | Potency [9] | Potency [10] | Potency [11] | Potency [12] | Potency [13]

Oc1ccccc1-c1cc(-c2ccccc2F)[nH]n1
inactive: outcome [1] | Potency [2] | Potency [3] | outcome [4] | Potency [5] | Potency [6] | Potency [7] | Potency [8] | Potency [9] | Potency [10] | Potency [11] | Potency [12] | Potency [13]

CCC(C)C(=O)O[C@H]1[C@@H](O[C@H]2O[C@H](CO)[C@@H](O)[C@H](O)[C@H]2O)O[C@H](CO)[C@@H](O)[C@@H]1O (some centres not stated)
inactive: outcome [1] inactive [at 17.4 µM] | Potency [2] | Potency [3] | outcome [4] | Potency [5] | Potency [6] | Potency [7] | Potency [8] | Potency [9] | Potency [10] | Potency [11] | Potency [12] | Potency [13]

C=Cc1ccc(O[C@@H]2O[C@H](CO[C@@H]3O[C@@H](C)[C@H](O)[C@@H](O)[C@H]3O)[C@@H](O)[C@H](O)[C@H]2O)cc1
inactive: outcome [1] inactive [at 17.4 µM] | Potency [2] | Potency [3] | outcome [4] | Potency [5] | Potency [6] | Potency [7] | Potency [8] | Potency [9] | Potency [10] | Potency [11] | Potency [12] | Potency [13]

NC[C@H]1CCC[C@@H](CNC(=O)[C@@H](Cc2c[nH]c3ccccc23)NC(=O)N2CCC3(C=Cc4ccccc43)CC2)C1
inactive: outcome [1] | Potency [2] | Potency [3] | outcome [4] | Potency [5] | Potency [6] | Potency [7] | Potency [8] | Potency [9] | Potency [10] | Potency [11] | Potency [12] | Potency [13]

O=C(OCC1=CC(Cl)C(O)C(OC(=O)c2ccccc2)C1O)c1ccccc1 (configuration not stated)
inactive: outcome [1] inactive [at 17.4 µM] | Potency [2] | Potency [3] | outcome [4] | Potency [5] | Potency [6] | Potency [7] | Potency [8] | Potency [9] | Potency [10] | Potency [11] | Potency [12] | Potency [13]

N#CN1CCC[C@@H](n2nc(-c3ccc(Oc4ccc(F)cc4F)cc3)c(C(N)=O)c2N)C1
inactive: outcome [1] | Potency [2] | Potency [3] | outcome [4] | Potency [5] | Potency [6] | Potency [7] | Potency [8] | Potency [9] | Potency [10] | Potency [11] | Potency [12] | Potency [13]

O=C(Nc1ccn(Cc2c(F)cccc2C(F)(F)F)n1)c1c(F)cccc1F
inactive: outcome [1] inactive [at 9.27 µM] | activity change, negative = cytotoxicity [2] 3.35% [at 11.6 µM] | activity change, negative = cytotoxicity [3] 17% [at 11.6 µM] | activity change, negative = cytotoxicity [4] 7.64% [at 11.6 µM] | activity change, negative = cytotoxicity [5] 0.101% [at 11.6 µM] | activity change, negative = cytotoxicity [6] 13% [at 11.6 µM] | activity change, negative = cytotoxicity [7] -2.96% [at 11.6 µM] | activity change, negative = cytotoxicity [8] 9.68% [at 11.6 µM] | activity change, negative = cytotoxicity [9] 0.656% [at 11.6 µM] | activity change, negative = cytotoxicity [10] 10.8% [at 11.6 µM] | activity change, negative = cytotoxicity [11] 9.68% [at 11.6 µM] | activity change, negative = cytotoxicity [12] 10.6% [at 11.6 µM] | activity change, negative = cytotoxicity [13] 3.93% [at 11.6 µM]

C=C(C)C1Cc2c(ccc3c2OCC(c2ccc(O)cc2O)C3)O1 (configuration not stated)
inactive: outcome [1] | Potency [2] | Potency [3] | outcome [4] | Potency [5] | Potency [6] | Potency [7] | Potency [8] | Potency [9] | Potency [10] | Potency [11] | Potency [12] | Potency [13]

COC(=O)C1(O)C(OC(C)=O)CCC2C3(CC(c4ccoc4)OC3=O)C(C)=CCC21C(=O)OC (configuration not stated)
inactive: outcome [1] inactive [at 17.4 µM] | Potency [2] | Potency [3] | outcome [4] | Potency [5] | Potency [6] | Potency [7] | Potency [8] | Potency [9] | Potency [10] | Potency [11] | Potency [12] | Potency [13]

COC(=O)C[C@H]1C(C)(C)[C@H](OC(=O)C(C)C)C2CC3=C4CC(=O)O[C@@H](c5ccoc5)[C@]4(C)CCC3[C@@]1(C)C2=O (some centres not stated)
inactive: outcome [1] inactive [at 17.4 µM] | Potency [2] | Potency [3] | outcome [4] | Potency [5] | Potency [6] | Potency [7] | Potency [8] | Potency [9] | Potency [10] | Potency [11] | Potency [12] | Potency [13]

CC1(C)CCC[C@@]2(C)[C@H]1[C@H](O)C=C(CO)[C@]2(O)CO
inactive: outcome [1] | Potency [2] | Potency [3] | outcome [4] | Potency [5] | Potency [6] | Potency [7] | Potency [8] | Potency [9] | Potency [10] | Potency [11] | Potency [12] | Potency [13]

Source: PubChem BioAssay (NCATS)
